Read-out in test [1]: UDP glucuronosyltransferase (UGT1A6), UGT1A6 (gene 54578)
Description: LTEA_HepaRG_UGT1A6: Life Technologies and Expression Analysis (LTEA) Assay for UDP glucuronosyltransferase (UGT1A6) using HepaRG (AID 2283539; active = hit-call score of the fitted dose curve at least 0.9, where 1 is the maximum; inactive = score below 0.9). The following applies: mRNA level, 48 h; actives raise or lower the signal. An outline of the steps:
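Expression was quantified by TaqMan qRT-PCR on Fluidigm arrays with ACTB/GAPDH/POLR2A normalization and bidirectional fitting against 0.5% DMSO. HepaRG cells (~100,000/well) were treated in duplicate for 48 h at eight half-log concentrations up to 100 uM in serum-free induction medium.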

Read-out in test [2]: X-box binding protein 1 (XBP1), XBP1 (gene 7494)
Kind of test: LTEA_HepaRG_XBP1: Life Technologies and Expression Analysis (LTEA) Assay for X-box binding protein 1 (XBP1) using HepaRG (AID 2283540; active = hit-call score of the fitted dose curve at least 0.9, where 1 is the maximum; inactive = score below 0.9). The following applies: mRNA level, 48 h; actives raise or lower the signal. An outline of the steps: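 XBP1 transcript by qRT-PCR (housekeeping-normalized: ACTB, GAPDH, POLR2A) after 48 h chemical treatment of HepaRG cells, 8-point half-log series topping at 100 uM, vehicle 0.5% DMSO. Gain and loss of signal fitted relative to DMSO.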

The nature of test [3]: LTEA_HepaRG_LDH_cytotoxicity: Cytotoxicity Assessment in the Life Technologies and Expression Analysis (LTEA) Assay (AID 2283563).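 For AC50: LDH activity released into spent culture medium as a marker of cell death.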 An outline of the steps: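 LDH release into culture medium read after 48 h chemical treatment of HepaRG cells. Duplicate wells, eight-point half-log series topping at 100 uM, 0.5% DMSO vehicle and baseline.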
Test [4] can be described thus: ATG_XTT_Cytotoxicity: Cytotoxicity Assessment in the Attagene TRANS-FACTORIAL HepG2 Assay (AID 2283584).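 For AC50: cells exposed to compound for 24 h before reading; active means loss of viability signal versus DMSO baseline.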 An outline of the steps: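 Viability endpoint from XTT after 24 h chemical exposure of reporter-transfected human HepG2 liver cells; signal loss fitted relative to DMSO negative control.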
The nature of test [5]: TOX21_p53_BLA_p2_viability: Viability Assessment in the Tox21 HCT-116 p53 Agonism Beta-lactamase Assay, Phase 2 (AID 2283591).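 Note: compound exposure lasted 16 h at 37 °C; actives lower the ATP signal meaning cytotoxicity.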 In short, it runs like this:
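Cytotoxicity readout: CellTiter-Glo ATP luminescence, 30 min at room temperature, after the beta-lactamase read. Cells were HCT116 exposed 16 h at 37C to compounds pin-transferred at 217-fold dilution from DMSO stocks.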

The target in test [6] is Cellular tumor antigen p53 (Homo sapiens) (UniProt P04637). Kind of test: TOX21_p53_BLA_p2_ratio: Tox21 HCT-116 p53 Agonism Beta-lactamase Assay, Ratio, Phase 2 (AID 2283592). An outline of the steps:
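Gain-of-signal p53 agonism was scored from the beta-lactamase FRET ratio (460/530 nm, 405 nm excitation) in HCT116 cells treated 16 h at 37C, 5% CO2, with DMSO serving as negative control and baseline.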

The target is the same in test [7]. Kind of test: TOX21_p53_BLA_p3_ratio: Tox21 HCT-116 p53 Agonism Beta-lactamase Assay, Ratio, Phase 3 (AID 2283596). In short, it runs like this: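 HCT116 p53-bla cells (4000/well) given compound in DMSO (217-fold dilution) after 5 h, incubated 16 h at 37C. CCF4-AM substrate 2 h at room temperature; 460/530 nm emission ratio, gain fitted against DMSO.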
The nature of test [8]: TOX21_p53_BLA_p4_viability: Viability Assessment in the Tox21 HCT-116 p53 Agonism Beta-lactamase Assay, Phase 4 (AID 2283597).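 Note: hits lower the luminescence signal meaning cytotoxicity.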 In short, it runs like this: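 Following a 16 h exposure at 37C, the treated HCT116 wells were first read for the FRET ratio. They were then lysed with CellTiter-Glo, and ATP luminescence was recorded after 30 min at room temperature.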
For test [9], the target named is Cellular tumor antigen p53 (Homo sapiens) (UniProt P04637). Description: TOX21_p53_BLA_p5_ratio: Tox21 HCT-116 p53 Agonism Beta-lactamase Assay, Ratio, Phase 5 (AID 2283599). An outline of the steps: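 Beta-lactamase reporter ratio (blue 460 nm over green 530 nm, 405 nm excitation) after 2 h CCF4-AM loading, in HCT-116 cells exposed 16 h at 37 C to compounds pinned at 217-fold dilution. Increases relative to DMSO baseline scored.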
Chain of Cellular tumor antigen p53 (Homo sapiens) (P04637 whole entry, looked up): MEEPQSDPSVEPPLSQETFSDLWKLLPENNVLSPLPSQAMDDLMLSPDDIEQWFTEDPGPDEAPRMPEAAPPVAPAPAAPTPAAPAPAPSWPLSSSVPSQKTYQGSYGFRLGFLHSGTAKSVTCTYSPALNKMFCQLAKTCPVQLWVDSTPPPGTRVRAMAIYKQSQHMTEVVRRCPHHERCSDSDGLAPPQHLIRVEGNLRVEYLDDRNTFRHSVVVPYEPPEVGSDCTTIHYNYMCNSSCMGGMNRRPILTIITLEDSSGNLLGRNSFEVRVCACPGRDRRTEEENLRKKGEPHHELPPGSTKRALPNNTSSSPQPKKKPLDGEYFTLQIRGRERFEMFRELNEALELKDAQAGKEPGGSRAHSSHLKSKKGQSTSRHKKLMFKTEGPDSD

Test [10] is described as follows: TOX21_p53_BLA_p3_viability: Viability Assessment in the Tox21 HCT-116 p53 Agonism Beta-lactamase Assay, Phase 3 (AID 2283593).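 Note: cells exposed to compound for 16 h before reading.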 An outline of the steps:
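Cellular ATP was quantified by CellTiter-Glo luminescence, read after 30 min at room temperature. Beforehand, HCT116 cells (4000/well) received compound 5 h post-seeding, 217-fold diluted from DMSO, then incubated 16 h at 37C.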

Where “and” joins values, the source holds several entries; their conditions need not be identical. Identical values can stand only once. Inconclusive results are not listed. More than one record can exist for a structure, and the calls need not agree. Calls of active or inactive are those of the source. Rule for the calls, unless noted: active = hit-call score of the fitted dose curve at least 0.9, where 1 is the maximum; inconclusive = response in the unintended direction; inactive = score below 0.9.

In the case of `CC(C)(C)c1ccc(O)c(C(C)(C)C)c1`, the result in [1], in [2], in [3], in test [4], in [5] and in test [6] was inactive. The molecule was called inactive in [8]. Moreover, the AC50 in [5] is 42.4 µM (active); in test [7] it was 77.4 µM (active) and 79.4 µM (active); in [8], 42.7 µM (active); in [9] it was 57.1 µM (active) and 60.2 µM (active).
For `c1ccc2cc3c(ccc4ccccc43)cc2c1`, the outcome in test [1], in test [3], in [4], in test [5], in test [6] and in [7] was inactive. Also, the result in test [8] and in [9] was inactive. Besides, the AC50 in test [2] is 17.2 µM (active).
In the case of `ClC1=C(Cl)C(Cl)(Cl)C(Cl)=C1Cl`, the outcome in test [1], in [2], in test [3], in [4], in [5] and in test [6] was inactive. For the same molecule, the call in test [8] and in test [9] was inactive. Besides, the AC50 in test [10] was 5.7 µM (active) and 3.42 µM (active); in test [7], 19.2 µM (active) and 2.22 µM (active).
For `CCCCCCCCCCCCCCCS(=O)(=O)Oc1ccccc1`, the molecule was classed as inactive in test [1], in test [2], in test [3], in test [4], in test [5] and in [6]. Also, the outcome in test [8] and in test [9] was inactive.
Take `CC[C@H](c1ccc(O)cc1)[C@@H](CC)c1ccc(O)cc1`: the result in test [1], in [4], in [5], in test [6], in [7] and in test [8] was inactive. Moreover, the result in [9] was inactive. The AC50 in test [2] was 85.6 µM (active); in [3], 76.1 µM (active); in test [4], 144 µM (active) and 133 µM (active) and 164 µM (active); in test [5], 61.7 µM (active); in test [6], 66.6 µM (active); in test [7], 14.4 µM (active). For the same molecule, the AC50 was 57.8 µM (active) in [8] and 67.1 µM (active) in test [9].
In the case of `CCCCCCCCCCCCN1CCCC1=O`, the molecule was called inactive in [1], in test [2], in test [3], in [5], in [6] and in test [8]. Further, the AC50 in test [4] is 155 µM (active); in test [7] it was 67.1 µM (active); in test [9], 63.2 µM (active).
In the case of `COCC(C)OCC(C)O` (stereo not given), the call in [1], in [3] and in test [4] was inactive. Moreover, the AC50 in test [2] is 50 µM (active).
For the molecule `CCCCCCCCCCCCc1ccccc1S(=O)(=O)O`, the molecule was classed as inactive in [1] and in [2]. The AC50 in test [3] is 77.7 µM (active); in test [4], 156 µM (active).
As to `Oc1cc2ccccc2c2ccccc12`, the result in test [1], in test [2] and in test [3] was inactive. For the same molecule, the AC50 in test [4] was 16.6 µM (active) and 16.3 µM (active); in test [5], 15.2 µM (active); in test [6], 46.1 µM (active); in test [7], 13.6 µM (active); in test [8] it was 12.2 µM (active); in [9], 11.6 µM (active).
`CCc1ccc(CCOc2ccc(CC3SC(=O)NC3=O)cc2)nc1` (stereo not given): the molecule was classed as inactive in test [1], in test [2], in test [3], in [4], in [5] and in [6]. The result in [7], in test [8] and in [9] was inactive.
Take `CN1CCC[C@H]1c1cccnc1`: the molecule was called inactive in test [1], in [2], in test [3] and in [4].
With `Nc1cccc2c(N)cccc12`, the call in test [1], in test [2], in [3], in test [4], in test [5] and in test [6] was inactive. Besides, the molecule was called inactive in test [10], in test [7], in [8] and in test [9].
In the case of `CC(C)(C)c1cccc(C(C)(C)C)c1O`, the molecule was called inactive in [1], in test [2], in [3], in [4], in test [5] and in test [6]. Moreover, the outcome in [7], in test [8] and in test [9] was inactive.
As to `CCCCCCCCC(=O)O`, the result in [1], in test [2], in test [3], in test [4], in test [5] and in test [6] was inactive. Further, the result in test [10], in [7], in test [8] and in [9] was inactive.
As to `CC(C)(C)CC(C)(C)c1ccc(O)c(-n2nc3ccccc3n2)c1`, the call in test [1], in test [2], in test [3], in [4], in [5] and in test [6] was inactive. The result in [7], in test [8] and in [9] was inactive.

For the origin of these results see PubChem BioAssay (EPA / NIEHS).
